Measured values as given in ChEMBL document CHEMBL2218924, “A broad activity screen in support of a chemogenomic map for kinase signalling research and drug discovery” (Biochem J, 2013).

Legend:
[1] = target: G protein-coupled receptor kinase 5 (Homo sapiens) (UniProt P34947); conditions: at 1 µM
[2] = target: G protein-coupled receptor kinase 6 (Homo sapiens) (UniProt P43250); conditions: at 1 µM
Sequence of G protein-coupled receptor kinase 6 (Homo sapiens) (P43250 whole entry, looked up): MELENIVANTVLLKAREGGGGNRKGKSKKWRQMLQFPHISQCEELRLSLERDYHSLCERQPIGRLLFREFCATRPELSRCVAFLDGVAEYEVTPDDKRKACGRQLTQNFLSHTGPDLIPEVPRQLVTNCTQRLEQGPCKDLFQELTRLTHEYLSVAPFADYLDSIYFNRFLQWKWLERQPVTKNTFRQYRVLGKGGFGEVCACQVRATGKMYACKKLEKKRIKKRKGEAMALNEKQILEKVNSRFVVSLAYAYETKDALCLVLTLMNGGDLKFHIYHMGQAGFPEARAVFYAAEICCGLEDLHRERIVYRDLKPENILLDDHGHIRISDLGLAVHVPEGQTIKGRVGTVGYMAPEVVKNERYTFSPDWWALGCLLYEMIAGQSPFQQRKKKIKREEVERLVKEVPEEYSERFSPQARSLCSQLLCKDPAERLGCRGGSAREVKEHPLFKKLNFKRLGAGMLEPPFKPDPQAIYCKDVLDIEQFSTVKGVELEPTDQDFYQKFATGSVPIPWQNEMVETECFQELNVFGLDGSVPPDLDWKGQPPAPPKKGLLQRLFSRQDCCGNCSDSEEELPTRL

Sequence of G protein-coupled receptor kinase 5 (Homo sapiens) (P34947 whole entry, looked up): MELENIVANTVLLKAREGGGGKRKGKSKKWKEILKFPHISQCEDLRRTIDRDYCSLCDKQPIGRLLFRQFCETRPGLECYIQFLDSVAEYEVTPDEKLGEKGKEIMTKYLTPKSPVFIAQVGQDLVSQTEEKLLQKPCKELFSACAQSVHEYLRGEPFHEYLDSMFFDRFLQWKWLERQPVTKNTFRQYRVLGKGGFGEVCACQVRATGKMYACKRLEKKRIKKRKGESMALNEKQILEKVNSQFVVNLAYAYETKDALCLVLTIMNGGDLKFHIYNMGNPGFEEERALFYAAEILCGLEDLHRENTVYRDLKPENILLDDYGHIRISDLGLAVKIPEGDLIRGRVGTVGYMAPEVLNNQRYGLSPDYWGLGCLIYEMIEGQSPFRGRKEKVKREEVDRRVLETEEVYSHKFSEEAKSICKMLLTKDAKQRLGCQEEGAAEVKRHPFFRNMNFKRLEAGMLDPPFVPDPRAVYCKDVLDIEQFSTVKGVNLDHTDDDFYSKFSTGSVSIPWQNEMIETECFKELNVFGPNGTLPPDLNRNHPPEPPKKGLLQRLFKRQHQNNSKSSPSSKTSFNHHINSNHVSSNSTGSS

Compound | residual activity [1] | residual activity [2]
O=c1cc(-c2cccc3c2Sc2ccccc2S3)oc(N2CCOCC2)c1 | 99% | 100%
O=C1NC(=O)C(c2c[nH]c3ccccc23)=C1c1c[nH]c2ccccc12 | – | 98%
COc1ccc(-c2cnc3c(-c4ccsc4)cnn3c2)cc1 | – | 99%
N#Cc1c(NC(=O)c2cccc3ccccc23)sc2c1CCCC2 | – | 98%
NC(=O)c1ccc(-c2nc(-c3ccc4c(c3)OCCO4)c(-c3ccccn3)[nH]2)cc1 | – | 95%
CC(=O)O/N=C1\C(=C2\C(=O)Nc3cc(Br)ccc32)Nc2ccccc21 | 98% | 86%
Cc1ccc(S(=O)(=O)/C=C/C#N)cc1 | 96% | 92%
O=C1NC(=O)c2c1c1c3ccccc3[nH]c1c1[nH]c3cc(Br)ccc3c21 | 102% | 102%
O=C1Nc2cc(Br)ccc2/C1=C1/Nc2ccccc2/C1=N\O | 89% | 89%
NC(=O)c1cccc(-c2cc(Nc3ccc(OC(F)(F)F)cc3)ncn2)c1 | – | 94%
c1ccc2c(-c3ccncc3)c[nH]c2c1 | 98% | 87%
O=C1Nc2ccccc2/C1=C1/Nc2ccccc2/C1=N\OCCC(O)CO (configuration not stated) | – | 68%
Ic1cccc(CSc2nnc(-c3ccncc3)o2)c1 | 89% | 89%
CC(C)n1cnc2/c(=N/c3cccc(Cl)c3)nc(NCCO)[nH]c21 | 92% | 90%
CCN(CC)C(=O)c1ccc(Nc2nc(OCC3CCCCC3)c3nc[nH]c3n2)cc1 | – | 97%
Cc1cncc2cccc(S(=O)(=O)N3CCCN(C(=O)CN)C[C@H]3C)c12 | 98% | 84%
O=C1Nc2ccc(Cl)cc2/C1=C/c1cc(Cl)c(O)c(Cl)c1 | – | 90%
Nc1cccc(-c2cc3c(Oc4cccc(O)c4)ncnc3[nH]2)c1 | 92% | 93%
Nc1ncnc2c1cnn2-c1ccccc1 | – | 93%
CCOC(=O)c1c(C)[nH]c(/C=C2\C(=O)Nc3ccccc32)c1C | – | 98%
O=C1Nc2ccc(Br)cc2/C1=C\c1cc2c([nH]1)CCCC2 | 104% | 102%
Cc1cccc(-c2[nH]c(C(C)(C)C)nc2-c2ccc3c(c2)OCO3)n1 | 105% | 103%
COc1ccc(Cl)cc1NC(=O)Nc1cc(C)nc2ccccc12 | – | 98%
CCN1/C(=C/C(C)=O)Sc2ccc(OC)cc21 | – | 100%
O=C(c1ccccc1)c1ccc(N2CCOCC2)cc1O | – | 96%
